M1 agonist – agonists of M1 muscarinic receptor; B-score at 10 µM; CHO-M1 cells, Fluo-4 calcium fluorescence, agonist mode; hits give high values; 64,000 compounds, 3% hits;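 active = fluorescence rise, raw or as B-score row- and column-corrected plate score, outside the 99.7% band of its plate's samples, either direction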
MMP-13 inhibitor – inhibitors of human MMP13. MMP-13 fTHP FRET cleavage, Mca fluorescence. AID 570. 65,000 compounds, 0.07% hits. P45452. inhibition, % at 4 µM;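 active = inhibition above the mean of compound-free control plate wells plus 3 SD, cut at about 14% in these data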;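 also: 0% = DMSO wells and 100% = wells with reference MMP-13 inhibitor after basal subtraction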
DUSP1 inh – human dual specificity phosphatase 1 inhibition | inhibition, %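 (compounds tested at a single concentration somewhere between 10 and 100 µM)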 | P28562 | 65,000 compounds, 0.15% hits | recombinant MKP-1, OMFP hydrolysis fluorescence | AID 374;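 active = inhibition above about 50%, limit read from the data; inconclusive = inhibition over screen mean plus 3 SD, below that limit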;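 also: 0% = DMSO max control wells and 100% = wells with enzyme stopped by NaOH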
Cdc25B inh – human M-phase inducer phosphatase 2 inhibition; recombinant Cdc25B, OMFP fluorescence Ex485/Em525; inhibition, %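 (compounds tested at 10 µM final in the well)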; 65,000 compounds, 0.1% hits; P30305; in the data active = inhibition above about 50%
Target sequence (P30305 whole entry, looked up): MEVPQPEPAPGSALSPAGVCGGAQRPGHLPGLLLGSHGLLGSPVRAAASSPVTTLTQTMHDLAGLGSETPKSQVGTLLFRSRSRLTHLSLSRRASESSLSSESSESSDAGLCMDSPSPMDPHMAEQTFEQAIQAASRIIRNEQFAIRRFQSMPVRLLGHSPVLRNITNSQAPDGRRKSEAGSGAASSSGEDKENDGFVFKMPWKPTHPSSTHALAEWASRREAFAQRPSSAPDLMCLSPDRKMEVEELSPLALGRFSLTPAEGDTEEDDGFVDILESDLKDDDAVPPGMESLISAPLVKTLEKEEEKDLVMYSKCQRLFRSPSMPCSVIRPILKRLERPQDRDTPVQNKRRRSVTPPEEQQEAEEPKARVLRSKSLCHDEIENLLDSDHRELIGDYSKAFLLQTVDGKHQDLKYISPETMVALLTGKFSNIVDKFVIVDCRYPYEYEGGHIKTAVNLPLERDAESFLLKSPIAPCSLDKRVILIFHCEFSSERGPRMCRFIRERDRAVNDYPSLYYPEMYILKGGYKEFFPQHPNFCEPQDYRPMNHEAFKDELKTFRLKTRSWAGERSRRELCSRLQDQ
Hsp90 block – displaces geldanamycin probe from tumor Hsp90 | P07900 | NCI-N417 lysate Hsp90, Cy3B-geldanamycin FP displacement | inhibition, % at 30 µM | 64,000 compounds, 0.35% hits | AID 429;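 active = inhibition above 50%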;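 also: 0% = tracer plus lysate wells and 100% = tracer alone without lysate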
M1 antag – M1 muscarinic receptor (rat) antagonism. P08482. CHO-M1 cells, Fluo-4 calcium, ACh EC80 antagonist mode; hits give low values. B-score at 10 µM. 64,000 compounds, 3.4% hits;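 active = calcium fluorescence response, raw or row-and-column corrected B-score, differing from the plate sample mean either way at a set confidence level, mostly lower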
M1 agonist conf – confirmation of rat M1 muscarinic receptor agonists; fluorescence change (max-min) at 10 µM; shares compounds with M1 agonist; CHO-M1 cells, Fluo-4 calcium fluorescence, agonist mode; actives lie on both sides; 1,700 compounds, 19% hits;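 active = fluorescence change differs from the solvent-only DMSO control mean at a set confidence level in both duplicate runs; inconclusive = differs from solvent-only control mean in just one of two runs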;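 also: an EC20 dose of acetylcholine follows compound addition during the same imaging run; raw fluorescence intensity difference in instrument units with no normalization to controls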
M4 ag counter – rat M4 muscarinic agonism, M1 counter-screen; shares compounds with M1 agonist; CHO M4/Gqi5 cells, Fluo-4 calcium fluorescence, agonist mode; actives lie on both sides; fluorescence change (max-min) at 10 µM; 1,700 compounds, 9% hits; AID 1741;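 active = fluorescence change differing from the plate's solvent-only control wells at 99.7% confidence in both duplicates, whether higher or lower; inconclusive = differs from solvent controls in only one of two duplicates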
* marks the source's active call; other numbers are inactive results; ? = inconclusive; . = not tested or not shown. Hits are enriched below; roughly 6.1% of the tested compounds scored in any of these assays.

SMILES | M1 agonist | MMP-13 inhibitor | DUSP1 inh | Cdc25B inh | Hsp90 block | M1 antag | M1 agonist conf | M4 ag counter
CCOC(=O)C1=C(O)CSC1=Nc1ccccc1 | 0.49 | 5 | 7 | -10 | -11 | 0.73 | . | .
CCOc1cccc(C2C(C(=O)c3ccc(C)o3)=C(O)C(=O)N2c2nccs2)c1 (configuration not stated) | 55* | 1 | 32 | -7 | -3 | 0.27 | 822* | 125*
COc1ccc(-c2c3c(=O)n(C)c(=O)n(C)c3cn2-c2ccccc2)cc1 | 2.2* | 0 | 26 | 4 | 1 | -0.01 | ? | -38
CC1(C)CC(=O)C=C(Nc2ccccc2NC(=O)c2cnccn2)C1 | 21* | 4 | 15 | -6 | -2 | -1.8* | -13 | -23
Cc1nn(-c2ccccc2)c2sc(C(=O)OCN3C(=O)c4ccccc4C3=O)cc12 | 4.8 | 0 | 4 | -2 | -1 | 0.25 | . | .
C=CCn1c(NCCc2ccccc2)nc2c1c(=O)n(C)c(=O)n2C | 6.5* | 0 | 30 | -1 | 1 | -0.93 | 25 | -29
CCCC(=O)Nc1cccc(NC(=O)c2ccc3c(c2)OCO3)c1 | 0.28 | -1 | 9 | -1 | -1 | 0.14 | . | .
CC(=O)Nc1cc2c(cc1C(C)=O)OCCO2 | -0.06 | -2 | 16 | -3 | -2 | 0.069 | . | .
COc1ccc(S(=O)(=O)N2Cc3ccccc3CC2C(=O)Nc2ccc(O)cc2)cc1OC (configuration not stated) | 4* | 1 | -13 | -10 | 2 | -0.67 | -4 | -24
CCn1c(SCC(=O)Nc2nc3ccc(C)cc3s2)nc2c(c1=O)SC(C)C2 (configuration not stated) | 0.022 | 3 | 14 | 14 | -1 | 0.028 | . | .
O=C(CCSc1ccccc1)Nc1ccc(S(=O)(=O)N2CCOCC2)cc1 | -0.66 | -1 | 20 | 9 | -1 | -1.4 | . | .
c1ccc(-c2onc3cc4c(cc23)OCCO4)cc1 | -0.46 | -9 | -1 | 5 | -2 | 0.099 | . | .
C=CCn1c(NC(=O)c2ccccc2Cl)c(C#N)c2nc3ccccc3nc21 | 6.8* | -18 | 20 | 26 | 61* | -0.97 | 30 | 2.6
CCn1c(=O)cc(SCC(=O)N2CCN(c3ccccc3OC)CC2)c2ccccc21 | 4.5* | 0 | 33 | -10 | -2 | 0.31 | ? | -30
CCc1sc(C(=O)NC)cc1Br | -0.47 | 1 | 7 | 2 | -22 | -1 | . | .
COC(=O)c1ccc2c(=O)n(CCCCCC(=O)N3CCN(c4ccccc4)CC3)c(=O)[nH]c2c1 | 11* | 0 | 25 | -11 | 1 | -1.7 | -5.2 | 5.4
O=C(O)CSc1nnc(CNc2ccccc2Cl)n1-c1ccccc1 | 84* | 7 | 6 | -1 | -2 | 3* | ? | -66
CCOC(=O)N1CCN(C(=O)C2CCCN(c3nc4ccc(OCC)cc4s3)C2)CC1 (configuration not stated) | 0.77 | 1 | 11 | -18 | -4 | -0.077 | . | .
Cc1cccc2cc3c(N)c(C(=O)N4CCOCC4)sc3nc12 | 7* | -16 | 5 | 0 | -22 | -0.37 | ? | 31
CC(CN1CCOCC1)(NS(=O)(=O)c1ccccc1)c1ccccc1 (configuration not stated) | 18* | -9 | -8 | -8 | -4 | -0.089 | ? | -37
O=C1C2CC=C(Cl)CC2C(=O)N1CC1Cc2ccccc2CO1 (configuration not stated) | 2.2* | 1 | 6 | 3 | -3 | 0.43 | 28 | -18
COc1ccc(CNC(=O)c2ccc3c(c2)N(C)C(=O)CS3=O)cc1 (configuration not stated) | -0.17 | 1 | 7 | 4 | 2 | 0.012 | . | .
CN(C)CCNc1nc2c(c(=O)[nH]c(=O)n2C)n1CC(O)COc1ccc(Cl)cc1Cl (configuration not stated) | 4.2* | 0 | 5 | 2 | -5 | 0.016 | -7.6 | -24
COc1ccc(CNC(=O)CSc2ncnc3nc[nH]c23)cc1 | 31* | -2 | 24 | 6 | -1 | -0.83 | ? | -63
CC(=O)Oc1ccc2cc(-c3nc4ccccc4n3C)c(=O)oc2c1 | 5.8* | -293 | 2 | 3 | 0 | 0.27 | 45 | 16
SMILES | M1 agonist | MMP-13 inhibitor | DUSP1 inh | Cdc25B inh | Hsp90 block | M1 antag | M1 agonist conf | M4 ag counter
CC(C)(C)c1cc(C(=O)N2CCc3ccccc32)ccn1 | 0.071 | -1 | -18 | 1 | -6 | -1.1 | . | .
Cc1cccc(S(=O)(=O)C(C#N)c2nc3ccccc3nc2N2CCCC2)c1 (configuration not stated) | 6* | -78 | 31 | 1 | 12 | 0.3 | -3 | -11
COc1ccccc1NC(=O)CSc1nnc(C)o1 | 2.4* | 1 | 8 | -3 | . | 0.078 | -12 | -29
Cc1ccc(CCNC(=O)C2CCCN(c3nc4ccccc4o3)C2)cc1 (configuration not stated) | 7.5* | 2 | 28 | -1 | 1 | -0.99 | -10 | -27
N#CC(c1nc2ccccc2nc1N1CCCC1)S(=O)(=O)c1ccccc1 (configuration not stated) | 4* | -61 | 8 | 1 | . | -0.23 | 36 | 34
O=C(Cn1c(=O)sc2ccccc21)Nc1ccccc1C(=O)O | -0.5 | 3 | -2 | -7 | . | -0.92 | . | .
CCN1CCN(CC(O)COCc2ccccc2)CC1 (configuration not stated) | 0.27 | -72 | -6 | -2 | -1 | 0.57 | . | .
CCN1CCCC1CNC(=O)Cn1cnc2sc(C)c(S(=O)(=O)N3CCC(C)CC3)c2c1=O (configuration not stated) | -1.5 | 3 | . | . | . | -0.37 | . | .
Cc1cc(-n2nc(C)cc2C)nc(NS(=O)(=O)c2ccccc2)n1 | -0.33 | -1 | 12 | -9 | . | 0.16 | . | .
Cn1c(=O)c2c(nc(CN3CCN(c4ccc(F)cc4)CC3)n2Cc2ccccc2F)n(C)c1=O | -0.38 | 1 | 4 | -17 | 2 | -0.42 | . | .
CCOC(=O)C1CCCN(C(=O)Cc2c(C(=O)O)[nH]c3ccccc23)C1 (configuration not stated) | 4.6* | 0 | 2 | -4 | . | 0.81 | 41 | -24
O=C(Cn1ncc2c1-c1ccccc1OC2)Nc1ccc(S(=O)(=O)N2CCCCC2)cc1 | 0.73 | -3 | 13 | 1 | -4 | -0.91 | . | .
Cc1nnc(C)c2c(C)n(-c3ccc(Br)cc3)c(C)c12 | 0.17 | 2 | -3 | -7 | 0 | 0.34 | . | .
COc1ccc(CNC(=O)c2cc3c(C)nc4ccccc4c3o2)c(OC)c1 | 4.9* | 2 | 29 | -3 | -4 | -1.6 | 1.1 | -2.5
Cc1cccc(N2CCN(C(=O)C3CCN(S(=O)(=O)c4cccc5cccnc45)CC3)CC2C)c1 (configuration not stated) | 8.6* | -4 | 29 | -5 | -3 | -1.9 | -12 | ?

Compound activity (PubChem)
